This passage reports inhibition results from PubChem BioAssay AID493011 (Sanford-Burnham Center for Chemical Genomics, 2011).

The structures appear in SMILES notation. In all, about 330,000 compounds went through this assay and about 1,400 (0.42%) were called active. This is one part of a sample in which actives are shown more often than they occur.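 The calls were made as follows: active = at least 40% inhibition at 20 µM here, with at most 30% in a related deaminase screen; inactive = the rest.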

For this experiment, the target named is DNA dC->dU-editing enzyme APOBEC-3A (Homo sapiens) (UniProt P31941). The experiment is described as follows: blockers of A3A cytidine deamination on DNA – biochemical, FAM/TAMRA oligo cleavage fluorescence, selectivity assay for APOBEC3G inhibitor project, primary screen (AID 493011).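 Also: plate controls were A3A with DMSO for no effect and wells lacking A3A enzyme for full effect.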 The settings on record: recombinant A3A, FAM/TAMRA ssDNA deamination fluorescence; at 20 µM; active compounds read high.
Chain of DNA dC->dU-editing enzyme APOBEC-3A (Homo sapiens) (P31941 whole entry, looked up): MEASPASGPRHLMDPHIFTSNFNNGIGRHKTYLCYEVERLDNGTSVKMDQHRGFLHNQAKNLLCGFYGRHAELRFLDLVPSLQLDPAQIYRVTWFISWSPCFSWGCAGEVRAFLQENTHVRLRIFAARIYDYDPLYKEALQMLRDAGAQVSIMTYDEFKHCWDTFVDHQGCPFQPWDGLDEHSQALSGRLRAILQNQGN
Turning to `CC(C)COP(=O)(c1ccc(N(C)C)cc1)C(Nc1ccccc1)c1cccnc1` (stereo not drawn), the inhibition (as a rule, the change of the read-out against control, counted positive when it falls) is -0.443% (inactive). `Cc1cccc(N2CCN(C(=O)COCc3cc(-c4ccc5c(c4)OCO5)on3)CC2)c1C`: the inhibition is -0.313% (inactive). For `O=C(N/N=C\c1cccnc1)c1cc(-c2ccccc2)nc2c(Cl)cccc12`, the inhibition was 43.3% (active).

With `CN1C(C(=O)NCC2CC2)CC2Cn3c(nc4ccccc43)C21` (stereo not drawn), the inhibition was -2.77% (inactive).

For the molecule `COc1ccc(Cl)cc1NC(=O)COC(=O)c1ccc(Br)o1`, the inhibition is -2.56% (inactive). With `COCCN1C(=O)c2oc3c(C)cc(C)cc3c(=O)c2C1c1cccc(O)c1` (stereo not drawn) the figure was -3.14% (inactive). In the case of `COc1ccccc1CNC(=O)C1CCN(C(=O)[C@@H]2Cc3ccccc3CN2)CC1`, the inhibition is -2.15% (inactive).

With `CCN(CC(=O)Nc1cc(Cl)ccc1C)C(=O)Cn1c(=O)cnc2ccccc21`, the inhibition was 10.7% (inactive).

Consider `Nc1nnc(SCC(=O)Nc2ccc3nc(SCC(=O)Nc4ccccc4)sc3c2)s1`, for which the inhibition was -1.31% (inactive). `CCCC(=O)Nc1cccc(NC(=S)NC(=O)C(C)Oc2ccc(Cl)cc2Cl)c1` (stereo not drawn): the inhibition was 1.55% (inactive). `COc1ccc(C2C3=C(CCCC3=O)N(CC(=O)O)C3=C2C(=O)CCC3)cc1`: the inhibition was -0.629% (inactive).

`CCOc1ccc(C)cc1S(=O)(=O)NC1CCCCCC1`: the inhibition is 0.216% (inactive).

Turning to `COc1ccc(C(=O)OCC(=O)NC(=O)CCSc2ccccc2)cc1`, the inhibition is 0.284% (inactive). With `CC(=O)NNc1cc(=O)c2c(=O)n(C)c(=O)n(C)c2[nH]1`, the inhibition is 2.94% (inactive).

As to `CC(=O)c1cccc(NC(=O)c2cc(C)nn2-c2ccccc2)c1`, the inhibition was -0.424% (inactive).

Consider `CC(C)(CSc1nncn1/N=C/c1ccco1)NS(=O)(=O)c1ccc(Cl)cc1`, for which the inhibition is 5.18% (inactive). Regarding `CS(=O)(=O)c1ccc2c(c1)SC1=NC(=O)/C(=C/c3ccco3)C(=N)N12`, the inhibition was 41.6% (active). As for `COc1ccccc1CNC(=O)CCCN1C(=O)NC2(CCCC2)C1=O`, the inhibition is -3.53% (inactive). As for `COC(=O)c1ccc(NC(=O)CSc2nnc(Cc3cccn3C)n2-c2ccc(F)cc2)cc1`, the inhibition was -0.405% (inactive). With `COc1ccccc1CN1CCN(C(c2ccccc2)c2ccccc2)CC1` the figure was -1.76% (inactive). With `CCN(CC)c1ccc(S(=O)(=O)N2CCCCC2)cc1NC(=O)C1=COCCO1` the figure was -3.33% (inactive); with `Cc1ccc(N/N=C2\COC(C)(C)CC2=O)cc1`, -3.88% (inactive); with `Cc1ccc(/C=C/C(=O)OCC(=O)NCc2ccc(Cl)cc2)o1`, 1.93% (inactive). With `Cc1ccc(N(Cc2ccccc2O)C(=O)c2ccccc2F)cc1` the figure was 3.92% (inactive). As to `COc1ccc(C)cc1NC(=O)c1[nH]c(C)c(C(C)=O)c1C`, the inhibition is -4.64% (inactive). Turning to `Cc1ccc(NC(=O)CSCC(=O)Nc2sccc2C#N)cc1`, the inhibition was -0.813% (inactive). For the molecule `COc1cccc(NC(=O)CCNS(=O)(=O)c2ccc3c(c2)oc(=O)n3C)c1`, the inhibition is -2.44% (inactive). With `Cc1ccc(S(=O)(=O)N2CCCCC2)cc1C(=O)N(C)CC(=O)Nc1cccc(F)c1` the figure was 4.08% (inactive). For `Cc1sc2nc(CSCC(=O)NC3CCCCC3)[nH]c(=O)c2c1C`, the inhibition is -2.29% (inactive). With `CCN(CC)CCOC(=O)c1ccc(NC(=O)CNC(=O)c2ccccc2)cc1`, the inhibition is 49.1% (active). Take `CC(C)(C)C(=O)CSc1ccc(S(=O)(=O)N2CCCC2)cn1`: the inhibition was -1.15% (inactive). For the molecule `CCCc1nc(-c2cc3cc(C)ccc3[nH]c2=O)no1`, the inhibition was 40.2% (active). For `COc1cccc(N2CCN(c3ccc4nnc(CCC(=O)N5CCN(C)CC5)n4n3)CC2)c1`, the inhibition was -4.98% (inactive). For the molecule `N#Cc1ccccc1CN1C(=O)S/C(=C/c2cccn2-c2cccc(C(=O)O)c2)C1=O`, the inhibition is 74.4% (active). Take `COc1ccc(C2c3ccc(O)cc3Oc3ncn(CCCO)c(=N)c32)cc1OC` (stereo not drawn): the inhibition was 1.57% (inactive). Regarding `Cc1csc(SCC(=O)Nc2sccc2C#N)n1`, the inhibition is 67.3% (active).

Turning to `CCCCN(C(=O)c1ccc2ccccc2c1)c1c(N)n(CCCC)c(=O)[nH]c1=O`, the inhibition was -4.05% (inactive). In the case of `O=C1C2C3C=CC(C4CC34)C2C(=O)N1c1nccs1` (stereo not drawn), the inhibition was 0.014% (inactive). For the molecule `COc1ccc(N2C(=O)CC(Nc3ccc(F)cc3)C2=O)c([N+](=O)[O-])c1` (stereo not drawn), the inhibition was -1.69% (inactive). Consider `COc1ccc(C)cc1NC(=O)CNCc1cccs1`, for which the inhibition is -2.55% (inactive).

As to `O=C(CN(CC1CCCO1)C(=O)CNS(=O)(=O)c1ccccc1)NCc1ccccc1` (stereo not drawn), the inhibition was -2.59% (inactive). For `CCOc1cccc(OCCCOc2cccc3cccnc23)c1`, the inhibition was 0.036% (inactive).

For the molecule `O=C(Nc1cccc(-c2nc3ccccc3[nH]2)c1)c1ccc(C(=O)Nc2cccc(-c3nc4ccccc4[nH]3)c2)cc1`, the inhibition is 52.5% (active). With `COc1ccc2[nH]c(C)c(CCN(Cc3cccs3)C(=S)Nc3ccccc3OC)c2c1` the figure was -5.52% (inactive); with `Cc1ccc(NC(=O)COc2coc(CN3CCc4ccccc4C3)cc2=O)cc1Cl`, -2.19% (inactive).

For `COc1cccc(NC(=O)CN(C)C(=O)/C=C/c2cn(-c3ccccc3)nc2-c2cccs2)c1`, the inhibition was -4.72% (inactive). For the molecule `CC(/C=C/c1ccccc1)=N\NC(=O)C1CC1(C)c1ccccc1` (stereo not drawn), the inhibition was 59.5% (active). As for `O=C(Oc1ccc(-c2nc(-c3ccccn3)no2)cc1)c1ccccc1`, the inhibition was 2.42% (inactive). As for `CCc1ccc(NC2Nc3cc(C)nn3S2)cc1` (stereo not drawn), the inhibition is -0.183% (inactive).

On to `O=S(=O)(Nc1ccccc1N1CCOCC1)c1ccc(Cl)s1`, for which the inhibition was 2.47% (inactive). `Cc1ccc(NC(=O)c2cc([N+](=O)[O-])ccc2Cl)c(O)c1`: the inhibition was 1.45% (inactive).

Turning to `CCN(CC)S(=O)(=O)c1ccc(N2CCOCC2)c(NC(=O)C(C)Oc2ccc(F)cc2)c1` (stereo not drawn), the inhibition was -2.06% (inactive). As to `COC(=O)C1=C(C)N(Cc2ccccc2)C(=NCCCOC(C)C)N[C@H]1c1ccccc1`, the inhibition is 45.5% (active). With `COc1ccc(NC(=O)CSc2nc(C)cs2)cc1` the figure was 3.79% (inactive). As to `CCOc1ccc(C2C3=C(CCCC3=O)N(CC(=O)O)C3=C2C(=O)CCC3)cc1`, the inhibition is 5.98% (inactive). For `CCCN1C2=C(C(=O)CCC2)C(c2ccc(O)c(Br)c2)C2=C1CCCC2=O`, the inhibition is 68.9% (active). With `COc1cc(/C=N/NC(=O)Nc2ccccc2)ccc1OCCOc1ccccc1C` the figure was -4.86% (inactive); with `Cc1ccc(COC(=O)CN2C(=O)NC3(CCCC3)C2=O)cc1`, 2.64% (inactive).
